Source: PubChem BioAssay (Corson Lab, School of Medicine, Indiana University)
FECH inh: human FECH heme synthesis enzyme inhibition | P22830 | purified FECH, Ni-mesoporphyrin absorbance 550 nm | calls only at 10 µM (by protocol) | 20,000 tested, 3.3% active;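 active means enzyme reaction rate more than 3 SD below the solvent-only control wells on the same plate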;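 further: lower slope than DMSO wells means FECH inhibition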
Target sequence (P22830 whole entry, looked up): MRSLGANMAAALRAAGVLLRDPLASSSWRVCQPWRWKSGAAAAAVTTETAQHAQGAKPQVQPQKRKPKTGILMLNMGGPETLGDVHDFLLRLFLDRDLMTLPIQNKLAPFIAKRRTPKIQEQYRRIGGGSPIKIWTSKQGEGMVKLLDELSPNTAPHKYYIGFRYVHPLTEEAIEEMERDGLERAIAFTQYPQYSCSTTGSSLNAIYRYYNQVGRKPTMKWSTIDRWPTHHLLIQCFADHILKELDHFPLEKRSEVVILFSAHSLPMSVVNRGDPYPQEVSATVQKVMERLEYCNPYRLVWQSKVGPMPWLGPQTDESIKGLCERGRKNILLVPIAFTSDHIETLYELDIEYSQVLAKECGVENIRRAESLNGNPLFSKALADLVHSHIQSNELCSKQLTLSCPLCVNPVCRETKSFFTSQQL
Each line names hits and unclear results; the compound was inactive in the other large screens. The sample as a whole holds a higher share of hits than the screen did.

CCc1ccc2c(c1)-c1ccccc1S(=O)(=O)N2CC(=O)Nc1ccc2c(c1)OCO2	none
Cc1nc(CN2CCN(C(=O)c3cnn(Cc4ccccc4)c3)CC2)no1	FECH inh active
Cc1cc2c(cc1CN1CCCCC1CCN1CCN(C)CC1)OCO2 (configuration not stated)	none
Cc1cccc(NC(=O)CN2CCN(Cc3ccc(F)cc3Cl)S2(=O)=O)c1	FECH inh active
CCN1CCC[C@H]1CNC(=O)c1cnc(-c2cccnc2)nc1	none
Cc1ccc(S(=O)(=O)NCc2nc3cccnc3n2Cc2ccccc2)c(C)c1	none
Cc1ccc(CN2CCCN(CC(=O)Nc3ccc(C)cc3)S2(=O)=O)cc1	FECH inh active
Cc1nc2nc(-c3ccccc3)nn2c(Sc2ccccc2NC(=O)c2ccccc2Cl)c1C	none
COc1ccc(CNc2nc3nc(CNc4cccc(C)c4C)cc(=O)n3[nH]2)cc1	none
CCOC(=O)c1ccc(NC(=O)CN2CCN(Cc3ccccc3C)S2(=O)=O)cc1	none
Cc1cc(C)n2nc(CN(C(=O)c3ccccc3)c3ccc(Cl)cc3)nc2n1	none
Cc1cc(C)cc(NC(=O)CN2CCN(Cc3ccc(F)cc3Cl)S2(=O)=O)c1	none
Cc1ccccc1C(=O)N1CCc2c(c(C(=O)NCc3ccccc3)nn2C)C1	none
Cc1ccc(N2C(=O)CCS2(=O)=O)cc1S(=O)(=O)Nc1ccc(C(C)C)cc1	none
COc1cccc(-c2cc(N3CCN(S(=O)(=O)c4c(C)noc4C)CC3)ncn2)c1	FECH inh active
COC(=O)c1ccccc1NC(=O)Cn1c(C(=O)OC)cc2ccsc21	none
Cn1nc(C(=O)NCc2ccccc2)c2c1CCN(C(=O)C1CCC1)C2	FECH inh active
Cc1ccc(C(=O)Oc2ccc(Nc3cc(C)nc4nc(-c5cccnc5)nn34)cc2)cc1	none
Cc1ccc(-c2cc(N3CCN(S(=O)(=O)c4ccc(Br)cc4)CC3)ncn2)cc1	FECH inh active
COc1ccccc1Cn1c(CNS(=O)(=O)c2cccs2)nc2cccnc21	none
COc1ccc(NC(=O)CN2CCCN(Cc3ccc(Cl)cc3)S2(=O)=O)c(OC)c1	none
COc1ccc(OC)c(CNC(=O)CN2C(=O)c3cccnc3Sc3ccccc32)c1	FECH inh active
Cc1ccccc1-c1nc2nc(CNc3c(C)cccc3C)cc(=O)n2[nH]1	none
COCC1(Cn2cnc(-c3ccccc3)c2-c2cccc3cnccc23)CC1	FECH inh active
CN(Cc1ccncc1)Cc1nc(-c2cccnc2)no1	none
Cc1cc(Sc2ccc(NC(=O)Nc3ccc(Br)cc3)cc2)n2ncnc2n1	none
CC(CC1=CCN(CCO)CC1)NC(=O)c1cc(F)ccc1F (configuration not stated)	none
Cc1cccc(S(=O)(=O)Nc2cnc(N(C)Cc3ccccc3)c(C(=O)O)c2)c1	none
c1ccc(-c2ncn(Cc3ccc4c(c3)OCCCO4)c2C2CCOC2)cc1 (configuration not stated)	none
COc1cccc(-c2cc(N3CCN(S(=O)(=O)c4ccc(F)cc4)CC3)ncn2)c1	none
COc1ccc(NC(=O)CN2CCN(Cc3ccccc3Cl)S2(=O)=O)cc1Cl	none
COc1ccc(C(=O)N2CCC3(CC2)CC(C(=O)O)N(C)C3)c(OC)n1 (configuration not stated)	none
CN1CC(=O)N2CCN(Cc3cc(C#CCO)cs3)CC2C1=O (configuration not stated)	none
O=C(CNCc1ccccc1-n1cccn1)NCc1ccccc1F	none
Cn1c(=O)c(C(=O)Nc2ccccn2)nc2ccccc21	FECH inh active
O=C(CN1CCN(Cc2ccc(F)cc2Cl)S1(=O)=O)Nc1cccc(F)c1	none
CCOc1ccccc1CN(C(=O)c1cn2cc(Cl)ccc2n1)C1CC1	FECH inh active
Cc1ccc(NC(=O)CN2CCCN(Cc3cccc(C)c3)S2(=O)=O)cc1	FECH inh active
Cc1nc2nc(CN3CCCC3c3nc4ccc(F)cc4[nH]3)cc(=O)n2[nH]1 (configuration not stated)	none
Cc1ccc(C2=CC(c3ccc(F)cc3)n3nc(NS(C)(=O)=O)nc3N2)cc1 (configuration not stated)	none
O=C(c1ccccc1)N1CCC(NCc2cnn(Cc3ccccc3)c2)CC1	none
CCN1CCN(c2nc(Nc3cc(C)cc(C)c3)c3cnn(-c4ccccc4)c3n2)CC1	none
CCCCN(C)c1nc(Nc2cccc(OC)c2)c2cnn(-c3ccccc3)c2n1	none
O=C1NCC2(CCN(c3nccc(N4CCCC(O)C4)n3)CC2)O1 (configuration not stated)	none
Cc1nc(CN2CCN(C(=O)CSc3nnc(C)s3)CC2)no1	none
CCNC(=O)C1CCN(c2cc(C)nc(-c3cccnc3)n2)C1 (configuration not stated)	none
O=C(CN1c2ccc(F)cc2-c2ccccc2S1(=O)=O)NCCN1CCOCC1	none
CCC(=O)Nc1cccc(C(=O)N2C[C@H](OC(C)C)[C@@H](O)C2)c1	none
CNC(=O)c1ccc(Cn2c(=O)c3cc(OC)c(OC)cc3n(CC(=O)NC(C)C)c2=O)cc1	none
CC(C)CN(CC(C)C)c1ncc(NS(=O)(=O)c2ccc(F)cc2)cc1C(=O)O	none
NS(=O)(=O)c1ccc(NS(=O)(=O)c2ccc3c(c2)NC(=O)CC(=O)N3)cc1	none
CCOCCCNC(=O)CN1c2ccc(CC)cc2-c2ccccc2S1(=O)=O	FECH inh active
Cc1cc(C)cc(NC(=O)N2CCN(c3cc(-c4cccc(C)c4)ncn3)CC2)c1	none
CCCS(=O)(=O)N1CCC(n2cc(Cc3ccccc3)nn2)CC1	none
O=C(Nc1nc2c(s1)CCCC2)c1cccc(CN2CC[C@H](O)C2)c1	none
Cc1cc(C)n2nc(N(Cc3ccccc3C)S(=O)(=O)c3ccccc3)nc2n1	none
CCOc1ccc(NCc2cc(=O)n3[nH]c(-c4ccc(C(C)(C)C)cc4)nc3n2)cc1	FECH inh active
CCOC(=O)Cn1c(=O)n(-c2ccc(C)c(C)c2)c2nc(-c3ccccc3Cl)nc(C(N)=O)c21	none
CCC(CC)n1nc(C)cc1NC(=O)c1ccc(C2CCCO2)s1 (configuration not stated)	none
CCc1c(C)nc2ncnn2c1Sc1ccc(NS(=O)(=O)c2cccc3nsnc23)cc1	none
COc1ccccc1CNC(=O)CN1c2ccc(Br)cc2-c2ccccc2S1(=O)=O	none
CCCn1c(CNS(=O)(=O)c2cccc(OC)c2)nc2cccnc21	none
CCCc1nc2nc[nH]n2c(=O)c1NC(=O)Nc1ccc(C)c(F)c1	none
Cc1ccc(C)c(NS(=O)(=O)c2ccc(N)c(S(N)(=O)=O)c2)c1	FECH inh active
Cc1cccc(N(Cc2nc3nc(C)cc(C)n3n2)C(=O)CCc2ccccc2)c1	none
COc1ccc(C)cc1NC(=O)Cn1ccnc1-c1nccn1C	none
CCc1ccc(NC(=O)CN2C(=O)C=C(CC(=O)OC)Nc3ccccc32)cc1	none
Cc1cc(C)n2nc(CN(C(=O)C3CCCCC3)c3ccc(Cl)cc3)nc2n1	FECH inh active
COCCn1cncc1Cn1cnc(-c2ccccc2)c1-c1ccc(C)o1	none
CCN(CC)C(=O)Cn1c(=O)c2cnc(-c3ccccc3)nc2n(C)c1=O	none
Cc1ccccc1NCc1nc2nc(C)c(Cc3ccc(Cl)cc3)c(=O)n2[nH]1	none
C=C(C)COc1cccc(C(=O)NCc2ccc(C(F)(F)F)nc2)c1	none
CCc1ccccc1NC(=O)CN1CCCN(Cc2cccc(F)c2)S1(=O)=O	none
O=C1CC(NS(=O)(=O)NCc2ccccc2)CN1c1ccccc1Cl (configuration not stated)	none
C=CCN(Cc1ccc(C)s1)C(=O)[C@@H](N)c1ccccc1Cl	none
COc1ccc(N2C(=O)CCS2(=O)=O)cc1S(=O)(=O)NCc1ccc(F)cc1	none
CN1CCN(C(=O)CN2c3ccc(Br)cc3-c3ccccc3S2(=O)=O)CC1	FECH inh active
Cn1c(=O)c(C(=O)N2CCN(C3CCCCC3)CC2)nc2ccccc21	none
CCCN(c1nc2nc(C)cc(C)n2n1)S(=O)(=O)c1ccccc1	none
CC(C)NC(=O)NCCc1nc2cccnc2n1Cc1ccccc1	none
